High-throughput results: PubChem BioAssay, several laboratories
HSP90 refold inh: inhibitors of HSP90 luciferase refolding in rabbit reticulocyte lysate; actives 0.91% (n = 290,000); inhibition, % at 5.6 µM; luciferase refolding luminescence, 3 h;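 active means inhibition above the screen-wide mean plus 3 SD, computed separately per campaign, cut at about 16% in these data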;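 further: inhibitors lower the luminescence because luciferase stays unfolded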
HSF1 inhib: HSF1 inhibition; activity change, negative = inhibition, % at 7.5 µM (by protocol); actives 0.77% (n = 300,000); NIH3T3-HGL HSE-luciferase, MG132-induced, luminescence 8 h; hits give low values;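 active means more than half of replicate wells show activity change below -50%, luminescence cut by over half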;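 further: luciferase reports HSF-1 transcriptional activity via heat shock element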
AHR activator: activates the human aryl hydrocarbon receptor. P35869. actives 2.5% (n = 320,000). AHR-responsive luciferase reporter cells, luminescence. AID 2796. activation, % at 5 µM; in the data active means activation above about 47%
HSF1 activator: increases HSF-1 driven luciferase reporter signal; NIH3T3-HGL HSF-1 luciferase reporter, MG132, 8 h; 100% = twice DMSO control signal; activation, % at 9 µM; actives 1.7% (n = 300,000);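 active means mean replicate activation of at least 50% with a set share of replicates each reaching 50%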
DAX1 inh: inhibitors of human orphan nuclear receptor DAX1 (NR0B1); P51843; HEK293 Gal4-DAX1 luciferase reporter, luminescence; inhibition, % at 6.75 µM; actives 0.99% (n = 340,000); AID 504766;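 active means inhibition above the mean over all tested compounds plus 3 SD, cut at about 4.2% in these data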;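 further: inhibition shows as a rise in luminescence from relieved DAX1 repression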
GAA850 FXN act: frataxin GAA850 promoter activation | actives 0.56% (n = 360,000) | AID 540364 | HEK293 lucGAA850 FXN promoter luciferase reporter, 24 h; percent of 10 µM SAHA response | activation, % at 6 µM;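 active means activation above the average of all compounds screened plus 3 SD, cutoff fixed separately per campaign, cut at about 7.5% in these data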
A number is an active result; . = inactive; / = no result shown. This is a sample that favours compounds with a hit; in the whole collection about 5.9% have one here.

SMILES | HSP90 refold inh | HSF1 inhib | AHR activator | HSF1 activator | DAX1 inh | GAA850 FXN act
CCC1(CC)NC(=O)N(CC(=O)OCC(=O)NC(=O)c2ccccc2OC)C1=O | / | . | . | . | . | .
O=C(/C=C/c1ccc(N2CCCCC2)c([N+](=O)[O-])c1)c1ccc(O)cc1 | . | . | . | 75 | . | .
C=CCNc1nc(-c2sc(NC(C)=O)nc2C)cs1 | . | . | . | . | . | .
CC(C(=O)c1ccccc1)n1cnc2ccccc2c1=O (stereo not given) | . | . | . | . | . | .
CCCCn1c(O)c(N=NC(=O)c2ccco2)c2ccccc21 | . | . | 76.2 | . | . | .
CC(C)Oc1ccc(C2NC(=O)c3ccccc3O2)cc1 (stereo not given) | . | . | . | . | 4.4 | .
O=c1c(OC2OC(CO)C(O)C(O)C2OC2OC(CO)C(O)C(O)C2O)c(-c2ccc(O)cc2)oc2cc(O)cc(O)c12 (stereo not given) | / | / | . | / | 4.6 | .
CNC[C@H](Cc1ccccc1)NC[C@@H](Cc1cccc2ccccc12)NCCc1ccc(C)cc1 | . | -91 | . | . | . | .
Nc1c(C(=O)Nc2nccs2)sc2nc(-c3cccs3)cc(C(F)(F)F)c12 | . | . | 65 | . | . | .
Nc1nc2c3ccccc3nc(Cc3ccccc3)n2n1 | . | . | . | . | . | .
COC(=O)C1=C(C)NC(C)=C(C(=O)OC)C1c1ccc(-c2cccc(Cl)c2Cl)o1 | . | . | . | 53.2 | . | .
CCn1nc2cc(C(=O)NCC34CC5CC(CC(C5)C3)C4)ccc2c1OC | . | . | . | . | . | .
CCOc1c(Br)cc(/C=N\NC(=O)c2ccccc2)cc1OC | . | . | . | . | . | .
CCCCC(=O)Nc1ccc(Br)cn1 | . | . | . | . | . | .
COc1cccc(CNc2nc(-c3cccnc3)nc3ccccc23)c1 | . | . | . | 69 | . | .
Cc1ccc(-c2cc(C(=O)NCc3cccs3)no2)cc1 | . | . | . | . | . | .
Cc1c(C(=S)Nc2ccccc2)cnn1-c1ccccc1 | . | . | . | 62 | . | .
CCOc1c2ccc(C(=O)NCc3ccccc3OC)cc2nn1CC | . | -66.5 | . | . | . | .
COC(=O)c1sccc1NC(=O)c1ccc(C)s1 | . | . | 50 | . | . | .
O=C(Nc1ccc([N+](=O)[O-])cc1)Nn1cnnc1 | . | . | . | . | . | .
Cc1cc(C)n(Cc2ccc(C(=O)Nc3ccc(Br)cc3C)o2)n1 | . | . | . | . | . | .
COC(=O)c1ccc(N(CC(=O)NC2CCCCC2)C(=O)CNC(=O)c2ccco2)cc1 | . | . | . | 71 | . | .
Cn1c(=O)c(/C=C/c2ccc(F)cc2)nc2ccccc21 | . | . | / | 60 | . | .
O=C(c1cccn2c(=O)c3cc(Cl)ccc3nc12)N1CCOCC1 | . | . | 91 | . | . | .
CCCCOc1ccc(S(N)(=O)=O)cc1 | . | . | . | . | . | .
SMILES | HSP90 refold inh | HSF1 inhib | AHR activator | HSF1 activator | DAX1 inh | GAA850 FXN act
CCOc1ccnc2c1c(=O)n(Cc1cc(OC)cc(OC)c1)c(=O)n2C | . | . | . | . | . | .
COc1ccc(C)cc1Nc1n[n+](-c2ccccc2)c(-c2ccc(SC)cc2)s1 | . | . | 73 | . | . | .
CC1CCCCC12NC(=O)N(CC(=O)c1ccc3c(c1)OCO3)C2=O (stereo not given) | / | . | . | . | . | .
O=c1oc2ccccc2c(O)c1Sc1ccc(Cl)cc1 | / | . | . | . | . | .
CCOc1ncccc1C(=O)N1CCN(S(=O)(=O)c2ccc(Br)cc2Cl)CC1 | . | . | . | . | . | .
N#CCSc1n[nH]c2nc3c(c(=O)n12)C1(CCCC1)Cc1ccccc1-3 | . | . | 52 | . | . | .
O=C(C[C@@H]1C[C@H]2c3cc(NC(=O)c4cccnc4)ccc3O[C@H]2[C@H](CO)O1)NCc1ccc(Oc2ccccc2)cc1 | / | / | / | / | . | .
COCCC(=O)N1CCc2ccc(NC(=O)c3ccc(C(F)(F)F)cc3)cc2C1 | . | . | 72 | . | . | .
Nc1nnc(/C=C/c2cccc([N+](=O)[O-])c2)s1 | . | . | . | . | . | .
O=C(NC(=S)Nc1ccc(Cl)cn1)c1cccs1 | . | . | . | . | 5.5 | .
Cc1cc(C)c(C#N)c(OCC(=O)Nc2ccccc2)n1 | . | . | . | . | . | .
O=C(/C=C\Nc1ccc2c(c1)OCO2)c1ccc2c(c1)OCO2 | . | . | . | . | . | .
CC(=O)N1CCc2cc(Br)cc(S(=O)(=O)CCC(=O)N3CCN(c4ccccn4)CC3)c21 | . | . | . | . | . | .
CCn1c(=N)n(CC(=O)c2ccc(OC)cc2)c2ccccc21 | . | . | 66 | . | . | .
Cc1ccnc(NC(=O)c2cccc(OC(F)F)c2)n1 | . | . | . | . | . | .
CCOC(=O)C(C)Oc1cc(Cl)c(C=O)cc1OC (stereo not given) | . | . | . | 51.0 | . | .
CC(=O)N(C)C1=C(O)c2ccccc2C(=O)C1=O | . | -90 | . | . | . | .
Cc1cccc(-c2noc(-c3ccccc3C(=O)NCc3ccco3)n2)c1 | . | . | . | 63.6 | . | .
Cc1ccccc1CC1(CO)CCCN(C(=O)c2ccccc2Cl)C1 (stereo not given) | . | . | . | 54.7 | . | .
COc1ccc(CN2C(=O)C(Cc3ccccc3)Nc3ncnc(N4CCc5ccccc5C4)c32)cc1 (stereo not given) | / | . | . | 71.4 | / | /
CC(=O)NCCC(=O)Nc1nc(-c2cccs2)c(-c2cccs2)s1 | . | . | . | 182 | . | .
COCCNC(=O)c1cc2c(s1)-c1ccc(Cl)cc1SC2 | . | . | / | . | 5.0 | .
Nc1c(Cl)cc(C2=NCCn3nc4ccccc4c32)cc1Cl | / | . | . | . | . | .
O=C1CN(C(=O)c2ccc(Br)o2)C(c2ccccc2)c2cc(Br)ccc2N1 (stereo not given) | . | . | 70 | . | . | .
Cc1cccc(NC(=O)c2sc3nc(-c4ccc(F)cc4)cn3c2C)n1 | . | . | . | . | . | .
c1ccc(-c2nccc(-c3ccc4c(c3)OCO4)n2)cc1 | . | . | 79 | . | . | .
CCOC(=O)C1=C(C)NC(=S)NC1c1ccsc1 (stereo not given) | . | -67 | . | . | . | .
N=c1n(CCN2CCCCC2)c2ccccc2n1CC(=O)c1ccc(Cl)c(Cl)c1 | . | . | 111 | . | / | .
Cc1cccc(C(=O)OCC(=O)c2cccc(Br)c2)c1O | . | . | . | . | . | .
CC(C)N1CCC2(CC1)Oc1ccc(Br)cc1C1CC(c3cccnc3)=NN12 (stereo not given) | . | . | . | . | . | .
